Records with an inconclusive call do not appear. Where a call stands in place of a potency, no number is given. Active and inactive are the calls of the source. The call rests on the fitted dose curve; in most records, active means well fitted inhibition curve with a large enough effect; inconclusive means small, poorly fitted or top-dose-only effect; inactive means flat fitted curve, though single readings scatter.
Biological target: Calcium and integrin-binding protein 1 (Homo sapiens) (UniProt Q99828)
Test: Primary qHTS for Identification of Calcium Integrin Binding Protein 1 (CIB1) Competitor (AID 1508620);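 further: GST tagged CIB1 binding a fluorescein labelled alphaIIb integrin peptide tracer; top concentration of the series differs between compounds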
Summary of the method: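 CIB1-GST (1 uM final) and compound incubated 15 min at room temperature before adding FITC-alphaIIb peptide tracer (100 nM final). Competition for binding read by fluorescence polarization (ex 480, em 540) after another 15 min at room temperature.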

Calcium and integrin-binding protein 1 (Homo sapiens), sequence (Q99828 whole entry, looked up): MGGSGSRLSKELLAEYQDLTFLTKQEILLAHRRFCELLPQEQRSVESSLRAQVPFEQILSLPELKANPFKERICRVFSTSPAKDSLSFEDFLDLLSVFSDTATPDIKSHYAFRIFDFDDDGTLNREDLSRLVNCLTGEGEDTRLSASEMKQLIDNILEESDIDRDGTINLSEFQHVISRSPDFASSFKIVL

Structure (SMILES)	Potency
Cc1ccc(-c2cnn(CC(=O)NCCc3ccccc3)c(=O)c2)cc1	inactive
CCOC(=O)c1ccoc1-c1ccc2ncnc(NCc3ccc(C)o3)c2c1	inactive
S=P(c1ccccc1)(c1ccccc1)c1nc(CCCc2ccccc2)n2ccccc12	inactive
O=C(OCC#CCSc1nnc(-c2ccc3ccccc3c2)o1)c1cccc(F)c1	inactive
O=C(O)c1ccc2c(c1)C(=O)N([C@]1(C(=O)O)C[C@H]1c1ccccc1)C2=O	inactive
O=C(CNC(=O)c1cccc(Cl)c1)OC(C(=O)Nc1cc(C(F)(F)F)ccc1Cl)c1ccccc1 (stereo not given)	inactive
COc1cccc(CNc2ccc(S(=O)(=O)Nc3cccnc3)cc2)c1O	inactive
CN(c1cccc2cccnc12)S(=O)(=O)c1ccccc1	inactive
COc1ccc(C2Nc3ccccc3C(=O)N2Cc2cccs2)cc1COc1c(C)cccc1C (stereo not given)	inactive
COc1ccc(C2=Nn3c(nnc3-c3ccccc3O)SC2)c(OC)c1	inactive
Cc1cnc(-c2ccccc2CO)nc1NCc1ccc(-c2cccnc2)cc1	inactive
Cc1ccnc(NC(=S)N2CCN(c3ccc(F)cc3)CC2)c1	inactive
Cc1ccc(-c2ccnn(CC(=O)N(C)C(C)c3ccco3)c2=O)cc1 (stereo not given)	inactive
Cc1ccc(-c2ccc(=O)n(CC(=O)NCc3ncc[nH]3)n2)cc1	inactive
O=C(Nc1ncc([S+](=O)([O-])N2CCOCC2)s1)c1cccc(Br)c1	inactive
O=C1CCCC2=C1C1(CCCC1)N=C(Nc1nc3cc(-c4ccccc4)ccc3o1)N2	inactive
CC(=O)Nc1sc2c(c1-c1nc3ccccc3s1)CCS(=O)(=O)C2	inactive
COc1ccc(C2Nc3ccccc3C(=O)N2Cc2ccccc2)cc1COc1c(C)cc(NC(C)=O)cc1C (stereo not given)	inactive
COc1ccc(-c2ccc3ncnc(NCc4cccs4)c3c2)cc1	inactive
Cc1cc2c(s1)c1cnn(Cc3ccc(C)c(F)c3)c(=O)c1n2C	inactive
C[C@@H]1CN(S(=O)(=O)c2c(F)cccc2F)CCN1S(=O)(=O)c1ccc2c(c1)OCCO2	inactive
COc1ccc(NC(=O)CN2C(=O)N/C(=C\c3cccn3-c3ccc(C(=O)NC#N)cc3)C2=O)cc1	inactive
CCOc1cc2c(cc1OCC)CN(C(=O)c1cc3sccc3n1Cc1ccccc1)CC2	inactive
CC(C)(C)OC(=O)N1CCN(c2ccc(NCc3ccc(-c4ccc(C#N)cc4)s3)cc2)CC1	inactive

Structure (SMILES)	Potency
Nc1ccccc1S(=O)(=O)Nc1cccc2cccnc12	inactive
O=C(Nc1ccc(O)c2ncccc12)c1ccccc1F	inactive
Fc1cc(Nc2nc(-c3ccncc3)nc3ccccc23)ccc1-c1ccc2[nH]ncc2c1	inactive
O=[N+]([O-])c1ccc(-c2nc(Nc3ccc(F)c(F)c3)c3ccccc3n2)cc1	inactive
O=S(=O)(Nc1nccs1)c1ccc(NCc2ccccc2O)cc1	inactive
CN1CCN(C(=O)c2cccc(-c3ccc(CNc4ccc(N5CCN(C(=O)OC(C)(C)C)CC5)cc4)o3)c2)CC1	inactive
Cc1ccc(CNc2ccc(N3CCN(C(=O)OC(C)(C)C)CC3=O)cc2)cc1	inactive
CC(=O)Nc1sc2c(c1-c1ccc3c(c1)CCO3)CCNC2	inactive
CCCCN(C)C(=O)Cn1nc(-c2ccc(C(C)=O)cc2)ccc1=O	inactive
CCOC(=O)CC(=O)Nc1ncnc2c1C(c1ccccc1)c1c(ccc3ccccc13)O2 (stereo not given)	inactive
COc1cc(-c2ccc3ncnc(NCCc4cnc[nH]4)c3c2)cc(OC)c1OC	inactive
O=[S+]([O-])(c1c(F)cccc1F)N1CCN([S+](=O)([O-])c2c(F)c(F)c(F)c(F)c2F)CC1	inactive
Cc1ccc(S(=O)(=O)Nc2ccccc2C(=O)Nc2nc(-c3ccccc3)c(C)s2)cc1	inactive
Nc1ccc(NC(=O)Nc2nnc(-c3ccncc3)s2)cc1C(F)(F)F	inactive
CC(=O)Nc1sc2c(c1-c1nc3ccccc3s1)CNCC2	inactive
Cc1c(C(=O)OCC2CCCCO2)[nH]c2c1C(=O)CC(c1ccco1)C2 (stereo not given)	inactive
OCc1ccnc(NC(=S)N2CCN(c3cccc(C(F)(F)F)c3)CC2)c1	inactive
O=S(=O)(c1ccc(C(F)(F)F)cc1)N1CCN(S(=O)(=O)c2ccc3c(c2)OCCO3)CC1	inactive
COc1cc(-c2ccc3ncnc(NCC4CCCO4)c3c2)cc(OC)c1OC (stereo not given)	inactive
Cc1ccc(-c2ccc(=O)n(CC(=O)NCCCN(C)C)n2)cc1	inactive
CCCCNC(=O)c1ccc2c(c1)ncn2-c1cccc(C)c1	inactive
Cc1ccnc(NC(=S)N2CCc3cccc(C(F)(F)F)c3C2)c1	inactive
CC(C)(C)OC(=O)N1CCN(c2ncc(NCc3ccc(-c4ccc(C#N)cc4)o3)cn2)CC1	inactive
Fc1cc(Nc2nc(-c3ccncc3)nc3ccccc23)ccc1C(F)(F)F	inactive

Structure (SMILES)	Potency
CC(=O)Nc1sc2c(c1-c1cncnc1)CCNC2	inactive
COc1cc(F)c(S(=O)(=O)N2CCN(S(=O)(=O)c3cccs3)CC2)c(F)c1	inactive
COc1cccc(CNc2ccc(S(=O)(=O)Nc3cnc4ccccc4c3)cc2)c1O	inactive
Fc1cc(Nc2nc(-c3ccncc3)nc3ccccc23)ccc1-c1ccc(F)c(F)c1F	inactive
N#Cc1ncc(C(=O)OCC(=O)NC2C3CC4CC(C3)CC2C4)cn1 (stereo not given)	inactive
NC(=O)c1ccc(C[C@H](C(=O)O)N2C(=O)c3ccc(C(=O)O)cc3C2=O)cc1	inactive
CCOC(=O)c1ccoc1-c1ccc2ncnc(NCCc3cnc[nH]3)c2c1	inactive
Cc1noc(C)c1-c1ccc2ncnc(NCc3ccc(C(F)(F)F)o3)c2c1	inactive
N#Cc1c(-c2cccc(O)c2)no[n+]1[O-]	inactive
CC(C)(C)OC(=O)N1CCN(c2ccc(NCc3ccc(-c4ccc(C#N)cc4)o3)nc2)CC1	inactive
Cc1ccc(C2N=C(Nc3nc4ccccc4o3)NC3=C2C(=O)CCC3)s1 (stereo not given)	inactive
O=C1c2ccccc2C(=O)N1c1ccc2ncccc2c1	inactive
Cc1noc(Nc2sc3c(c2-c2nc4ccccc4s2)CCNC3)n1	inactive
CC(C)(C)OC(=O)NCC(=O)NNC(=O)C(C(=O)OCc1ccccc1)c1ccccc1 (stereo not given)	inactive
O=C(Nc1cccc(-c2nn3c(=O)cc(N4CCNCC4)nc3s2)c1)c1ccon1	inactive
Cc1cc(-c2nc(Nc3ccc(F)c(F)c3)c3ccccc3n2)cc(C)n1	inactive
N=c1c2c(ccn1CCCc1ccccc1)Oc1ccc3ccccc3c1C2c1ccccc1 (stereo not given)	inactive
Cc1ccc(NS(=O)(=O)c2ccc3c(c2)CCC(=O)N3C)cc1Cl	inactive
Cc1csc(CNc2ncnc3ccc(-c4cccc(Cl)c4)cc23)c1	inactive
Cc1ccc(NS(=O)(=O)c2ccc3ccccc3c2)cc1C	inactive
O=C(Nc1ccc(Cl)c(Cl)c1)Nc1ncc(-c2ccncc2)s1	inactive
N#CC1=C(NC=NCc2ccccc2)Oc2ccc3ccccc3c2C1c1ccccc1 (stereo not given)	inactive
O=C(NCCc1ccccc1)C1CCN(c2nc(-c3ccc(Br)cc3)cs2)CC1	inactive
Fc1ccc(-c2c(P(=S)(c3ccccc3)c3ccccc3)n3ccccc3[n+]2C/C=C/c2ccccc2)cc1	inactive

Structure (SMILES)	Potency
O=C1c2ccccc2C(=O)N1c1ncccc1O	inactive
CCCN(C)c1ncnc2ccc(-c3ccc4c(c3)OCO4)cc12	inactive
c1ccc(-c2nc(NCc3ccc(-c4cccnc4)cc3)c3ccccc3n2)cc1	inactive
N#Cc1ccc(-c2ccc(CNc3ccc(N4CCOCC4)cc3)o2)cc1	inactive
COc1cc(Nc2nc(-c3ccncc3)nc3ccccc23)ccc1NS(C)(=O)=O	inactive
O=S(=O)(NCC1CCC(NS(=O)(=O)c2c(F)cccc2F)CC1)c1ccc2c(c1)OCCO2 (stereo not given)	inactive
COc1cc(OC)c2c(c1)OC(=O)CC2c1ccc2c(c1)OCO2 (stereo not given)	inactive
CN(Cc1ccco1)c1ncnc2ccc(-c3ccc4c(c3)OCCO4)cc12	inactive
O=C1CCCC2=C1C(c1ccc(Cl)cc1)N=C(Nc1nc3ccccc3o1)N2 (stereo not given)	inactive
O=C1c2ccccc2NC(c2ccc(-c3cccs3)o2)N1O (stereo not given)	inactive
CC(=O)Nc1sc2c(c1-c1ccc(N(C)C)cc1)CCNC2	inactive
CC(C)(C)OC(=O)NCc1nnc(-c2cc3ccccc3[nH]2)s1	inactive
CC(=O)N1CCN(c2ccc(NS(=O)(=O)c3ccc4c(c3)CC(=O)N4)cc2)CC1	inactive
Cc1cc(NS(=O)(=O)c2ccc(NS(=O)(=O)Cc3ccc(Cl)c(Cl)c3)cc2)no1	inactive
Cc1cc2c(s1)c1cnn(Cc3ccc(C#N)cc3)c(=O)c1n2C	inactive
COc1cc2ncnc(N(C)Cc3csc(C)n3)c2cc1-c1ccc2c(c1)OCO2	inactive
CCOc1ccc(CCN(C)C(=O)c2cc3sccc3n2Cc2ccccc2)cc1OCC	inactive
COc1cccc(CCC(=O)NCCc2nc3ccccc3n2CCOc2ccc(C)cc2)c1	inactive
Cn1c2cc(S(C)(=O)=O)sc2c2cnn(Cc3ccccc3F)c(=O)c21	inactive
O=S(=O)(NC[C@@H]1CCC[C@H](CNS(=O)(=O)c2c(F)cccc2F)C1)c1ccc2c(c1)OCCO2	inactive
COc1cc(Nc2nc(-c3ccncc3)nc3ccccc23)ccc1Cl	inactive
Cc1ccc(-c2nnc(NC(=O)Nc3ccc4ccccc4c3)s2)cc1	inactive
CCNC(=O)c1ccc(-c2ccc3ncnc(NCc4nc(C)cs4)c3c2)o1	inactive
O=C(Nc1ncc(Cc2ccc(C(F)(F)F)cc2)s1)c1ccc(-c2ccc([N+](=O)[O-])cc2)o1	inactive

Structure (SMILES)	Potency
NC(=O)C1CCN(c2nccc(-c3ccc4c(c3)OCCCO4)n2)CC1	inactive
O=S(=O)(Nc1nc(-c2ccccc2C(F)(F)F)nc2ccccc12)c1ccc(-c2cccnc2)cc1	inactive
CC(C)(C)c1ccc(CSc2nc3ncc(Br)cc3[nH]2)cc1	inactive
OCC#CCSc1nnc(-c2cccc3ccccc23)o1	inactive
Oc1cccc2cc(Nc3ccccc3)cnc12	inactive
CS(=O)(=O)c1ccc(C(=O)OCC(=O)N2CCN(C3CCCCC3)CC2)cc1[N+](=O)[O-]	inactive
Cc1ccc(CNc2nc(-c3ccccc3C(F)(F)F)nc3ccccc23)cc1	inactive
Cc1cc(C)nc(NCc2ccc(O)c3ncccc23)c1	inactive
Cc1ccc(OCCn2c(CCNC(=O)/C=C/c3ccccc3Cl)nc3ccccc32)cc1	inactive
Cc1ccc(OCCn2c(CCNC(=O)Cc3ccccc3F)nc3ccccc32)cc1	inactive
COc1ccc(S(=O)(=O)N2CCN(S(=O)(=O)c3ccc(OC)cc3)CC2)cc1	inactive
Cc1cc(N(C)S(=O)(=O)c2ccc(NC(=O)Cc3ccc(Cl)c(Cl)c3)cc2)no1	inactive
CC(C)(NC(=O)Nc1ccccc1Cl)C(=O)N1CCC(C(=O)O)CC1	inactive
COc1ccnc(NC(=S)N2CCN(c3ccc4ccccc4n3)CC2)c1	inactive
CC(C)(C)OC(=O)N1CCC(c2ccc(NCc3ccc(-c4ccc(C#N)cc4)o3)cc2)CC1	inactive
Cc1ccc(OCCn2c(CCNC(=O)c3cccc4cc[nH]c34)nc3ccccc32)cc1	inactive
O=C(O)c1ccccc1OC1=NS(=O)(=O)c2ccccc21	inactive
Cc1ccc(S(=O)(=O)Nc2cccc3cccnc23)c([N+](=O)[O-])c1	inactive
O=C(Nc1cncc(Cc2ccccc2)c1)c1ccc(-c2cccc([N+](=O)[O-])c2)o1	inactive
Cc1ccccc1S(=O)(=O)N1CCc2cc(-c3nc(NC(=O)Cc4ccc5c(c4)OCO5)sc3C)ccc21	inactive
COc1ccc(C(=O)Oc2ccc(-c3nc4ccccc4[nH]3)cc2)cc1OC	inactive
COc1ccc(C2Nc3ccccc3C(=O)N2Cc2ccc(C(F)(F)F)o2)cc1COc1c(C)cccc1C (stereo not given)	inactive
Cc1noc(C)c1-c1ccc2ncnc(NCc3ccccc3F)c2c1	inactive
N#Cc1ccc(NS(=O)(=O)c2ccc3c(c2)CCC(=O)N3)cc1	inactive

Source: PubChem BioAssay (NCATS)
